This is a sample that favours compounds with a hit; in the whole collection about 6% have one here.
D1 antagonist = antagonists of human D1 dopamine receptor; HEK293 TREx D1 cells, calcium flux, dopamine EC80; hits give low values; P21728; 3.2% of 360,000 active; activity change, negative = inhibition, % at 10 µM; AID 504652; in the data active = activity change below about -30%; also: % is scaled to controls: 0 for no effect and ±100 for the full control effect
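Tetracycline-induced HEK293 Trex D1 cells, force-coupled to calcium, dye-loaded; compounds added and read 180 s, then EC80 dopamine added and calcium flux tracked kinetically another 180 s.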
DRD3 antagonist = D3 dopamine receptor (human) antagonism; P35462; D3R cells, DiscoveRx beta-arrestin luminescence, antagonist mode; hits give low values; max response, negative = inhibition, %; 2.5% of 360,000 active; AID 652054; in the data active = max response below about -50%; also: % is scaled to controls: 0 for no effect and ±100 for the full control effect
Target sequence (P35462 whole entry, looked up): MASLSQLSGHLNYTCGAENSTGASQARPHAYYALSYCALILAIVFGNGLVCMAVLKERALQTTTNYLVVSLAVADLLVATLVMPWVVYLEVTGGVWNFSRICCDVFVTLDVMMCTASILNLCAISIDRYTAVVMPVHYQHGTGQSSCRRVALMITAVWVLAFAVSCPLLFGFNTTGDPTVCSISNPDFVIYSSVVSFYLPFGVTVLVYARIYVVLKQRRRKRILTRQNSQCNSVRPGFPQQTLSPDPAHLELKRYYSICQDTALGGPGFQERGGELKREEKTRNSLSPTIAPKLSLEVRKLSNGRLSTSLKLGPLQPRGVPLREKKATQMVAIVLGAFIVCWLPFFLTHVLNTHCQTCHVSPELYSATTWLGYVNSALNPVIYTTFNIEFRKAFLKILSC
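Cells expressing the human receptor were seeded at 1500 cells/well, incubated overnight at 37 degrees C in 5% CO2, then exposed to library compounds with dopamine controls for 90 minutes at 37 degrees C before luminescent detection.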
D1 PAM = human D1 dopamine receptor positive modulation | potentiation, % at 10 µM | P21728 | 0.036% of 360,000 active | HEK293 TREx D1 cells, calcium flux, dopamine EC20 potentiation; in the data active = potentiation above about 30%; also: 0% is about no effect
D1 agonist = agonists of human D1 dopamine receptor; HEK293 T-REx D1 cells, calcium flux, agonist mode; activation, % at 2 µM; AID 504660; 1% of 360,000 active; P21728; in the data active = activation above about 30%; also: 0% is about no effect
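Tetracycline-induced HEK293 TREx D1 cells, force-coupled to calcium signalling, were dye-loaded with a no-wash calcium kit. Compound was pin-added after a 10 s baseline. Fluorescence was read kinetically at 1 cycle/s for 180 s, with calcium rises flagged as agonism.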
DRD3 agonist = D3 dopamine receptor (human) agonism; P35462; D3R DiscoveRx beta-arrestin cells, luminescence, 90 min; max activation, %; 0.58% of 410,000 active; AID 652048; in the data active = max activation above about 30%; also: 0% is about no effect
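Cells at 1500/well, incubated overnight, then treated with pinned compounds (dopamine as control) for 90 min at 37 degrees C. DiscoveRx reagent added for 30 - 60 minutes at room temperature; luminescence read.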
Starred values were filed as active, the others as inactive; ? = inconclusive; . = not tested or not shown.

SMILES	D1 antagonist	DRD3 antagonist	D1 PAM	D1 agonist	DRD3 agonist
c1ccc(CN2CCN(c3nc(NCc4ccco4)c4ccccc4n3)CC2)cc1	.	-82*	-4	9	-13
CCc1cccc(C)c1NC(=O)Cn1c(=O)cc(C)c2c(C)nn(-c3cccc(F)c3)c21	8	.	-7	1	5
CCN(C(=O)CSc1nc2ccccc2n1Cc1ccc(F)cc1Cl)c1ccccc1	-4	.	1	6	-12
CCOc1c(Cl)cc(C(=O)NCCN2CCCCC2)cc1Cl	1	-73*	-17	6	-52
CC[C@@H](C(=O)O)[C@@H]1O[C@@H]([C@@H](C)[C@H](O)[C@H](C)C(=O)[C@H](CC)[C@H]2O[C@]3(C=C[C@@H](O)[C@]4(CC[C@@](C)([C@H]5CC[C@](O)(CC)[C@H](C)O5)O4)O3)[C@H](C)C[C@@H]2C)[C@@H](C)C[C@@H]1C	.	.	.	.	54*
COc1ccc(OC)c(NC(=O)c2nnn(Cc3ccccc3C)c2N)c1	-52*	-5	3	2	5
CCc1ccccc1NC(=S)N(Cc1cccc(C)c1)c1cccnc1	14	-3	1	5	5
CC1C/C(=C/c2cccn2C)C(=O)/C(=C/c2cccn2C)C1 (configuration not stated)	-29	6	7	198*	0
Cc1ccc(S(=O)(=O)Nc2ccc(NC(=O)c3c(F)c(F)c(F)c(F)c3F)cc2)cc1	-8	-8	-8	47*	1
CCOc1ccc(C(=O)CCC(=O)N(CC)CC(=O)NCc2cccs2)cc1	-12	-15	8	0	-7
Oc1ccccc1-c1nc(NCc2ccco2)c2ccccc2n1	-3	13	-2	2	-1
O=C(Oc1cc(=O)oc2ccccc12)c1ccccc1	-16	-6	2	0	25
COc1ccc(OC)c(Nc2ncnc3c2cnn3-c2cccc(C)c2)c1	-40*	24	-9	-2	-6
Cc1cc(/C=C2\C(=N)N3N=C(C(C)C)SC3=NC2=O)c(C)n1Cc1ccccc1	-40*	11	-2	112*	-13
Clc1ccc(-c2cc(CSc3ccccc3)on2)cc1	9	15	1	14	-5
S=c1[nH]nc(-c2cc(-c3ccco3)[nH]n2)n1-c1ccccc1Cl	-11	-52*	3	2	-4
Brc1cccc(OCCCN2CCCCCC2)c1	-7	-74*	-14	8	-17
O=C(O)c1cc(S(=O)(=O)Nc2ccc(N3CCCCC3)cc2)ccc1Cl	-30	-11	-4	1	3
CCOC(=O)C1=C(c2ccccc2)N=c2s/c(=C\c3cc(OC)c(OC)c(OC)c3)c(=O)n2C1c1cccs1 (configuration not stated)	-1	5	-4	240*	9
Cc1ccc(N(Cc2cccs2)C(=O)c2ccco2)cc1	-5	.	1	-2	11
O=C(NC1CC(=O)N(c2ccc(Cl)cc2)C1)c1ccc(S(=O)(=O)N2CCCC2)cc1 (configuration not stated)	.	.	1	1	-8
COc1ccc(NC(=O)CSc2nccn2Cc2ccccc2)c(OC)c1	-36*	12	-7	9	2
O=c1ccc2cc3c4c(c2o1)CCCN4CCC3	-20	24	-3	75*	5
C/C(=N/OCC(=O)Nc1ccccc1)c1cccs1	-3	-8	11	31*	8
CC1CCCN(CCOc2cccc(Oc3ccccc3)c2)C1 (configuration not stated)	6	-61*	2	5	-29
SMILES	D1 antagonist	DRD3 antagonist	D1 PAM	D1 agonist	DRD3 agonist
Cc1ccc(C(=O)C[n+]2cccc(C(N)=O)c2)cc1	13	8	-11	2	-7
COc1ccc(CCNC(=O)c2ccnc(C(C)(C)C)c2)cc1OC	.	-14	.	.	-8
O=C(Nc1ccccc1C(=O)OCc1cc(=O)n2c3c(sc2n1)CCCC3)c1cccc(Cl)c1	2	.	2	1	-5
Cc1ccc(Cl)cc1NC(=O)c1nnn(Cc2ccccc2)c1N	27	.	12	20	-8
CCOCN(C(=O)Cn1cnc2cc(C)c(C)cc21)c1c(C)cccc1CC	2	.	0	7	4
COc1cc(CNCc2ccccn2)ccc1OCc1c(Cl)cccc1Cl	5	-23	3	41*	-24
Cc1cccn2c(=O)nc(SCC(=O)c3ccc(Cl)cc3)nc12	-3	17	-7	0	6
COc1ccccc1NC(=O)C1=C(C)Nc2ncnn2C1c1cccn1C (configuration not stated)	12	.	-3	3	-3
COc1ccc(N2CCN(CC(=O)Nc3c(C)cc(C)cc3C)CC2)cc1	-9	-14	-3	0	-2
O=C(NCCCN1CCOCC1)c1ccc(-n2nc(C(F)(F)F)cc2-c2cccs2)cc1	-25	?	-10	62*	0
Cc1c(C(=O)Nc2ccccc2)sc2nc[nH]c(=O)c12	-33*	4	-9	-1	4
Cc1ccc2nc3sc(C(=O)N4CCCc5ccccc54)c(N)c3cc2c1	9	?	-1	36*	-29
CC(=O)N1c2ccc(S(=O)(=O)N3CCC(C(=O)Nc4cccc(C(F)(F)F)c4)CC3)cc2CC1C (configuration not stated)	-34*	-3	-4	3	-6
COc1cccc(CCNC(=O)C2CCC(=O)N(Cc3cccc(OC)c3)C2)c1 (configuration not stated)	-52*	37	12	2	0
COc1cc(OC)c(C2C=C(c3ccc(C)cc3)Nc3c(C(=O)Nc4ccccc4)cnn32)cc1OC (configuration not stated)	-45*	.	-6	3	-5
N#C/C(=C\c1cccs1)Sc1nc2ccccc2s1	-35*	-24	-7	8	-13
O=C(N/N=C/c1ccc(Br)s1)c1ccco1	-24	-14	-3	-1	-10
COC(=O)[C@@H](NC(=O)Nc1ccc(OC(F)(F)F)cc1)C(C)C	-42*	17	-10	11	7
Cc1cccc(NC(=O)CSc2nc3c([nH]c4ccccc43)c(=O)n2C)c1	-2	-70*	-4	2	-3
CCN1c2ccccc2-c2nc(SCC(=O)NCc3ccccc3)ncc2S1(=O)=O	1	.	0	5	-13
N#Cc1c(C(F)(F)F)cc(-c2ccc(F)cc2)nc1SCC(=O)O	-2	0	-4	4	1

Screens deposited in PubChem BioAssay by National Center for Advancing Translational Sciences (NCATS).
